USP1 inh: USP1/UAF1 (human) deubiquitinase inhibition. AID 743255. Potency, µM (titrated, usually from 57.1 µM), for inactives: at the top dose activity change, negative = inhibition, actives largely listed as inhibitors. recombinant USP1/UAF1, Ub-Rhodamine cleavage fluorescence. 0.23% of 390,000 active. O94782; note: potency is the fitted concentration of half-maximal effect; nearly all actives have a fitted effect of over 60% in size
Target sequence (O94782 whole entry, looked up): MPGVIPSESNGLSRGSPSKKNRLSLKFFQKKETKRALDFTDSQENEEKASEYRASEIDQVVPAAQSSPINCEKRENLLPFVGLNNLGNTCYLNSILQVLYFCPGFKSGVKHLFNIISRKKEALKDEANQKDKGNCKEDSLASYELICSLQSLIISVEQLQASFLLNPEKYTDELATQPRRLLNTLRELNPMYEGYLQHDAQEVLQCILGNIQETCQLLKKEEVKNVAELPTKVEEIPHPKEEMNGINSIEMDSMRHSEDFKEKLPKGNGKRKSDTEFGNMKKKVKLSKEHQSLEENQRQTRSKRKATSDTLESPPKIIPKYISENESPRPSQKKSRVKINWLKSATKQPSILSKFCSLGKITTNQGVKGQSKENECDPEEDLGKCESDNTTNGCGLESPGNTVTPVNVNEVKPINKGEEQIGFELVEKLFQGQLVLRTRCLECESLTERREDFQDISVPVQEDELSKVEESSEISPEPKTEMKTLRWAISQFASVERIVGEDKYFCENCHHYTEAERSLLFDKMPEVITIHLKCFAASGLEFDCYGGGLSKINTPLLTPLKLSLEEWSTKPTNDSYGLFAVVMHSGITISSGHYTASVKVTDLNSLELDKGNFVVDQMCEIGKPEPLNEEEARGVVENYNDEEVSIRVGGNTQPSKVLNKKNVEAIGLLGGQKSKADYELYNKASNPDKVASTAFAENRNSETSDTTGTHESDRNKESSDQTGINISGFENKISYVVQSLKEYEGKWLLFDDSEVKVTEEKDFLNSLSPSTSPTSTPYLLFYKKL
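USP1/UAF1 complex (1 nM) preincubated 15 min at room temperature with compound, then Ub-Rho substrate (150 nM final) added. Kinetic fluorescence at 480/540 nm over 6 reads at 60 s intervals; 50 mM HEPES pH 7.8, 0.5 mM EDTA, 0.1 mg/ml BSA, 1 mM TCEP, 0.01% Tween-20.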
FBPA coupling cs: coupling enzyme interference in Giardia aldolase counter-screen. AID 2472. activity change, negative = inhibition, % at 58.2 µM, hits read low. 0.67% of 290,000 active. coupling enzyme system counterscreen, AmpLite Red fluorescence; in the data active = activity change below about -30%
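Final compound at 57.5 uM, incubated 10 min at RT with coupling enzyme reagent (glyceraldehyde-3-phosphate), then 20 min with substrate and AmpLite Red detection. Fluorescence read at 525/598 nm; tests interference with the coupling assay, not aldolase inhibition.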
Tau fibril ThT: inhibitors of human tau fibril formation, thioflavin T binding; recombinant tau K18 P301L, heparin-induced fibrillization, ThT fluorescence; Potency, µM (series often up to 57.4 µM), for the others: at the highest dose activity, negative = inhibition, hits mostly inhibitors; 2.1% of 270,000 active; note: potency is the fitted concentration of half-maximal effect; nearly all actives have a fitted effect of over 55% in size
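In this qHTS, human K18 P301L tau is incubated with compound and heparin for 6 hr at 37 C, and Thioflavin T fluorescence then reports fibril load.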
Tau fibril FP: inhibitors of human tau fibril formation; P10636; K18 P301L tau heparin fibrillization, Alexa594 FP, 6 h; Potency, µM (series often up to 57.7 µM), inactives show top-dose activity, negative = inhibition, hits mostly inhibitors; 0.39% of 280,000 active; AID 1468; note: potency is the fitted concentration of half-maximal effect; nearly all actives have a fitted effect of over 55% in size
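Human tau K18 […] P301L fragment, 15 uM unlabeled plus 0.24 uM Alexa 594-labeled tau (final), with compound and 20 uM heparin in 100 mM sodium acetate pH 7; 6 hr at 37 C, then Alexa 594 FP read.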
Tau fluor cs: counter-screen for tau fibril formation inhibitors; tau K18 P301L Alexa594 fluorescence, heparin fibrillization; Potency, µM (top dose mostly 57.7 µM), inactives show at the highest dose activity change, negative = decrease; 0.93% of 280,000 active; AID 1463; note: potency is the fitted concentration of half-maximal effect; nearly all actives have a fitted effect of over 55% in size
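Human tau K18 P301L (15 uM unlabeled, 0.24 uM Alexa 594-labeled) in 100 mM sodium acetate pH 7 with 20 uM heparin, 6 hr at 37 C. ThT 30 uM added, 1 hr ambient; Alexa 594 FP and total fluorescence read at 555/632 nm.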
* marks the source's active call; other numbers are inactive results; u = inconclusive; x = not tested or not shown; [ ] = dose if it differs, or a comment. A selection: hits, their analogues and other compounds. The true share with any hit is near 2.3%. Unless noted, calls come from the whole dose curve; as a rule, active = well fitted curve in the direction sought with a large enough effect; inconclusive = small, poorly fitted or top-dose-only effect, or another doubt; inactive = no such curve, though single readings can be large; an effect the other way counts as inactive or inconclusive. % is set by controls: 0 for no effect and ±100 for the full control effect.

SMILES	USP1 inh	FBPA coupling cs	Tau fibril ThT	Tau fibril FP	Tau fluor cs
O=C(CNS(=O)(=O)c1ccccc1)OCC(=O)c1ccc([N+](=O)[O-])cc1	0%	-1	25µM*	u	-19%
CCOc1ccc(NCc2cc3cc(OC)ccc3[nH]c2=O)cc1	-10%	-17	6.3µM*	-6%	u
Nc1nc(=S)c2ncn(C3OC(CO)C(O)C3O)c2[nH]1 (stereo not drawn)	-15%	0	11µM*	u	u
O=C(CSc1ccccc1Cl)N1CCOCC1	-8%	0	x	x	x
O=C(NNC(=O)C1C2C=CC(C2)C1C(=O)O)c1ccccc1O (stereo not drawn)	-19%	0	x	x	x
Cc1ccc2c(c1)C(O)(c1c(C)[nH]c3ccccc13)C(=O)N2 (stereo not drawn)	-21%	-35*	u	11%	u
CSc1ccc(C(=O)C2CCCN(C(=O)c3ccsc3)C2)cc1 (stereo not drawn)	-22%	4	-15%	8%	-9%
CC(OC(=O)/C=C/c1ccco1)C(=O)NC1CCCCC1 (stereo not drawn)	-22%	x	x	x	x
COc1ccc(N2CCN(Cc3nc4c(c(=O)[nH]c(=O)n4C)n3Cc3ccccc3C)CC2)cc1	-8%	x	-4%	0%	-6%
COc1ccc(NC(=O)c2ccc(-c3ccc([N+](=O)[O-])cc3)o2)cc1	-16%	-31*	1.3µM*	12%	u
CCN(CC)c1ccc(/C=N/NC(=O)c2cccc(S(=O)(=O)Nc3ccccc3OC)c2)c(O)c1	u	-2	-13%	u	7.9µM*[quencher]
Oc1ccc(/C=N/N2CCOCC2)c(O)c1O	u	-48*	8.9µM*	10µM*	-27%
Clc1ccccc1Cc1cn2cc(-c3ccccc3)nc2s1	-15%	x	-1%	u	-3%
O=C(O)CCCNc1cc(N2CCC3(CC2)OCCO3)c2noc3c2c1C(=O)c1ccccc1-3	x	-39*	25µM*	u	u
O=C(CCC1CCN(C(=O)c2cncs2)CC1)Nc1ccccc1	10%	x	x	x	x
CN(C)c1ccc(SC#N)cc1	-11%	2	10µM*	u	u
CCC(=O)N1c2ccccc2CC1C(=O)NCc1cc(OC)ccc1OC (stereo not drawn)	-6%	x	-10%	-14%	-7%
CCOC(=O)c1c(NC(=O)c2nc(SCC)ncc2Cl)sc(C(C)=O)c1C	6%	x	-5%	-2%	-13%
CC1CCCCN1C(=O)Cn1cc(/C=C2/C(=O)Nc3ccccc32)c2ccccc21 (stereo not drawn)	x	x	10µM*	15%	u
O=C(NC(Cc1c[nH]c2ccccc12)C(=O)N/N=C/c1cccc2ccccc12)c1cccs1 (stereo not drawn)	-13%	0	10%	u	u
Cc1ccsc1C1Nc2ccc3ncccc3c2C2=C1C(=O)CC(C)(C)C2 (stereo not drawn)	-16%	-31*	6%	-2%	6%
CN(CC(=O)Nc1cccc(Cl)c1)S(=O)(=O)c1ccc2[nH]c3c(c2c1)CCCC3	-24%	x	-8%	-10%	14µM*[quencher]
COc1ccc(OC)c(C2CC(=O)N3CN(c4ccc(C)c(Cl)c4)CSC3=C2C#N)c1 (stereo not drawn)	u	-13	28µM*	u	-28%
Cc1cc(Br)ccc1NC(=O)COc1cc(=O)n(C)c2ccccc12	-8%	x	-8%	u	-24%
CCN(CCO)c1ccc(N=Nc2cc(C)[nH]n2)cc1	-7%	-1	10µM*	12%	-15%
SMILES	USP1 inh	FBPA coupling cs	Tau fibril ThT	Tau fibril FP	Tau fluor cs
CC1COCC(C)N1C1=C(Cl)C(=O)c2ccccc2C1=O (stereo not drawn)	-15%	x	x	x	x
CCOc1ccc(C(=O)NC(=S)Nc2ccccc2N2CCCCC2)cc1[N+](=O)[O-]	-20%	-10	-10%	1%	u
Cc1noc(Cn2c(=O)c3ccccc3n(CC(=O)Nc3ccc(Cl)cc3)c2=O)n1	-16%	x	8%	u	-21%
O=C1Nc2c(Cl)cc(Cl)cc2C1=O	28µM*	x	x	x	x
Cc1onc(-c2ccccc2)c1C(=O)NC(=S)Nc1sc2c(c1C#N)CCCC2	-5%	3	28µM*	u	-28%
Cc1ccc(N(C)C(=O)Cn2nc(Cc3ccncc3)c3ccccc3c2=O)cc1C	-13%	x	-8%	-8%	-15%
CCN(CC)C(=O)C1=C(C)N(CCCOC)C(=O)C(CC(=O)NC2CCCC2)C1 (stereo not drawn)	-26%	x	x	x	x
S=c1[nH]c2ccc3ccccc3c2[nH]1	-5%	-2	-3%	1%	0%
CN(C)S(=O)(=O)c1cccc(NC(=S)Nc2cccc3cnccc23)c1	u	-53*	u	u	-29%
COc1ccc(OC)c(Nc2nc3ccccc3nc2-n2nc(C)cc2C)c1	-7%	x	-10%	u	13µM*[quencher]
CCN(CC)c1ccc(/C=N/N2CCN(c3ccccn3)CC2)cc1	-14%	-2	1.3µM*	0%	u
CC(=O)Nc1ccc(S(=O)(=O)Nc2ccc(N3CCOCC3)cc2)cc1	-5%	-1	-4%	8%	1%
O=C(Nc1ccc2c(c1)OCCO2)c1cccc2nc3ccccc3nc12	-21%	x	4.5µM*	5%	u
COc1cccc(Oc2cn[nH]c2-c2ccc(O)cc2O)c1	-10%	-11	-9%	u	u
CC(=O)c1ccc(NS(=O)(=O)c2ccc3[nH]c4c(c3c2)CCCCCC4)cc1	-11%	x	6%	u	10µM*[quencher]
CCOc1ccc(NC(=O)Nc2cc(OCC(F)(F)F)cc(OCC(F)(F)F)c2)cc1	-2%	-2	10%	1%	0%
CC1=C(C(=O)Nc2ccccc2)C(c2ccco2)NC(=O)N1 (stereo not drawn)	-15%	x	x	x	x
COc1cc(/C=N/Nc2nc(-c3ccc(S(=O)(=O)N(C)C)cc3)cs2)ccc1O	-26%	0	10µM*	3%	13µM*[quencher]
C=CC1=C(C)C2=Cc3c(C=C)c(C)c4[n]3[Sn+2][n]3c(c(C)c(CCC(=O)O)c3=CC3=NC(=C4)C(C)=C3CCC(=O)O)=CC1=N2	x	-18	u	18µM*	-12%
CCOc1ccc(N2CC(NC(=O)c3ccco3)CC2=O)cc1 (stereo not drawn)	1%	x	-6%	-4%	-4%
COC(=O)N1CC=CC1(C)C(=O)NCC1CC1 (stereo not drawn)	x	4	-18%	-2%	-13%
